Experiment in all cases: DAPPL (digital affinity profiling via proximity ligation, sequencing); 10 mM Tris-HCl pH 7.5, 50 mM NaCl, 1 mM DTT, 4% glycerol, room temperature, 30 min; GST-TFs on glutathione beads, 16-mer random dsDNA library, 0.1% formaldehyde crosslink after washing; high values mean tight binding
Assay [1] addresses T1, FLI1 (Homo sapiens, UniProt Q01543 1-452).
T1 sequence: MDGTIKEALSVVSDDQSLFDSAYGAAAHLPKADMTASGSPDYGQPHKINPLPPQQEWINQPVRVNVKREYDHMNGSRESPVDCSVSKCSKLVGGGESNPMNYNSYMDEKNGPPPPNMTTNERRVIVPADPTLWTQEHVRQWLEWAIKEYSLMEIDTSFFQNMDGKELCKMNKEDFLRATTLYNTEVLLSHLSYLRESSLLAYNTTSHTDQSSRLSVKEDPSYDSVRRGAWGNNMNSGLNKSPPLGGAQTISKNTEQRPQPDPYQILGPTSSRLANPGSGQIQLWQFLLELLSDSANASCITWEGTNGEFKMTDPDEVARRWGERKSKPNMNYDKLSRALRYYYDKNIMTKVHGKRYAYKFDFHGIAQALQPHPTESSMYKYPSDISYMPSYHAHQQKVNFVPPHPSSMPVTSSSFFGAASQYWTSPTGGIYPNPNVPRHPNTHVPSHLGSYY
The conditions noted are these: protein: recombinant; tags: N-terminal GST; dsDNA, one strand shown. A digest of the protocol: (§1)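 Beads coated with glutathione captured GST-fused human transcription factors that had been expressed in yeast, and the factors were then given DNA barcodes and pooled with a tag-only sample. The pools were incubated with 200 nmole of a random double-stranded 16-mer DNA library in Tris/NaCl/DTT/glycerol buffer for 30 min at room temperature, washed, crosslinked with 0.1% formaldehyde and proximity-ligated with BsaI/T4 ligase at 37 °C for 1 h. PCR amplification and Illumina NextSeq500 sequencing came last. Binding signal is each hexamer's read frequency for a factor divided by its frequency for the tag-only sample.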

For assay [2], the target named is T2, ELK1 (Homo sapiens, UniProt P19419 1-428).
T2 sequence: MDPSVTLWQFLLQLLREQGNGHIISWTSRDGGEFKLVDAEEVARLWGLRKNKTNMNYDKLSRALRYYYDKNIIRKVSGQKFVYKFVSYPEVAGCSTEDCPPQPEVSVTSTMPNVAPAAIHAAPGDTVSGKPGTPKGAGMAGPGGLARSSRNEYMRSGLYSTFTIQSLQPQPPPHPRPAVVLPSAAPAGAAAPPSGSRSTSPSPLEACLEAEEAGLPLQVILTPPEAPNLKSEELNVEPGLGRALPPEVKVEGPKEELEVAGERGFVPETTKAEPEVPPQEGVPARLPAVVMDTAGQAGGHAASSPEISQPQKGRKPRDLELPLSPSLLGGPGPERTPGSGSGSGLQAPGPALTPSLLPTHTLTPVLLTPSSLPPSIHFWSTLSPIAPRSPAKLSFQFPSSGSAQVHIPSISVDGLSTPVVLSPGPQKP
To be noted: protein: recombinant; tags: N-terminal GST; dsDNA, one strand shown. A digest of the protocol: as §1

Assay [3] deals with T3, GABPA (Homo sapiens, UniProt Q06546 1-454).
T3 sequence: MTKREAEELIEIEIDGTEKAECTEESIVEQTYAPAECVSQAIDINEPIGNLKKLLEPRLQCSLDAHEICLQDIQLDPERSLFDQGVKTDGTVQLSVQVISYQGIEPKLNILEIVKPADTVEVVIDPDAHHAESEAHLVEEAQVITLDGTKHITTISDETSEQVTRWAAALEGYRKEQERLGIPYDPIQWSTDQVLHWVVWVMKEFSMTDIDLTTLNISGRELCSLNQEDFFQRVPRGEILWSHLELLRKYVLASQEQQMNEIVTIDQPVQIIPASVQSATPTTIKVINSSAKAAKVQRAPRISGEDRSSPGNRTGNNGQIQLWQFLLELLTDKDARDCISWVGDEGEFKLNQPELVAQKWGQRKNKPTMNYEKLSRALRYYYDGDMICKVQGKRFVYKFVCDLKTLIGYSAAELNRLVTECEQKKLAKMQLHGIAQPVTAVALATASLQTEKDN
To be noted: protein: recombinant; tags: N-terminal GST; dsDNA, one strand shown. An outline of the steps:
as §1

In assay [4] the target is T4, ERG (Homo sapiens, UniProt P11308 1-479).
T4 sequence: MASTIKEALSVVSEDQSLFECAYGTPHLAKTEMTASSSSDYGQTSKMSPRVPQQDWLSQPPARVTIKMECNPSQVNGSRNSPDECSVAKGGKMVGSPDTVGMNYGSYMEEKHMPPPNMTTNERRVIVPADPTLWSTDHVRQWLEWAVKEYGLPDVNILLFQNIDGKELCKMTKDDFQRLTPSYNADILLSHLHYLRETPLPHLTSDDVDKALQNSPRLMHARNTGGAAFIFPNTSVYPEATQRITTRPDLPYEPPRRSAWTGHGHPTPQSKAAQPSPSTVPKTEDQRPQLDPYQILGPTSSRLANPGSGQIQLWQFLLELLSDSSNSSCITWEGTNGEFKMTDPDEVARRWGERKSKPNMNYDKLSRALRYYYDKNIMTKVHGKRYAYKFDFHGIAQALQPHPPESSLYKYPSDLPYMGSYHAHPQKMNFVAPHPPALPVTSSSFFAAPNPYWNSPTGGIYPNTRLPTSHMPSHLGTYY
The conditions noted are these: protein: recombinant; tags: N-terminal GST; dsDNA, one strand shown. A digest of the protocol:
as §1

Assay [5] has as its target ELF1 (Homo sapiens, UniProt P32519 1-619). The conditions noted are these: protein: recombinant; tags: N-terminal GST; dsDNA, one strand shown. A digest of the protocol:
as §1

Assay [6] addresses T5, EHF (Homo sapiens, UniProt Q9NZC4 1-300).
T5 sequence: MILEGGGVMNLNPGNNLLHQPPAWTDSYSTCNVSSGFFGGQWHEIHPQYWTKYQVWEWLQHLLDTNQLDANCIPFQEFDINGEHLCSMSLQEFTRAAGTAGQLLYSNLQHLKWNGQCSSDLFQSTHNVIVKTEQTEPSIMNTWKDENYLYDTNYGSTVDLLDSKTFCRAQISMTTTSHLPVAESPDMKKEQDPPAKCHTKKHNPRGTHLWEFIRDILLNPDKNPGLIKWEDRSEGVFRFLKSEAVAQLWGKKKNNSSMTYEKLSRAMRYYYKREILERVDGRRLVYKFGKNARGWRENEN
The conditions noted are these: protein: recombinant; tags: N-terminal GST; dsDNA, one strand shown. An outline of the steps: as §1

Assay [7] deals with SPI1 (Homo sapiens, UniProt P17947 1-270). The conditions noted are these: protein: recombinant; tags: N-terminal GST; dsDNA, one strand shown. An outline of the steps:
as §1

For assay [8], the target named is SPIB (Homo sapiens, UniProt Q01892 1-262). To be noted: protein: recombinant; tags: N-terminal GST; dsDNA, one strand shown. An outline of the steps: as §1
Sequence of SPIB (Q01892 whole entry): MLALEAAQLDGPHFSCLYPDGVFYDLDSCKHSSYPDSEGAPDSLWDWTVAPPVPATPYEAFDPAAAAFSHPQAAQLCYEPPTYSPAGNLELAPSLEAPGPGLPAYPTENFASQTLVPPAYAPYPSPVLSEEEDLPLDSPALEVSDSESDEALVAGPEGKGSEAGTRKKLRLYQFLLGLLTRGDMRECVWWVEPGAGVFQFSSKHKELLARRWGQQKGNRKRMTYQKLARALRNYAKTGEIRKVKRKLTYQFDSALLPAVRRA
For assay [9], the target named is T6, ELK3 (Homo sapiens, UniProt P41970 1-407).
T6 sequence: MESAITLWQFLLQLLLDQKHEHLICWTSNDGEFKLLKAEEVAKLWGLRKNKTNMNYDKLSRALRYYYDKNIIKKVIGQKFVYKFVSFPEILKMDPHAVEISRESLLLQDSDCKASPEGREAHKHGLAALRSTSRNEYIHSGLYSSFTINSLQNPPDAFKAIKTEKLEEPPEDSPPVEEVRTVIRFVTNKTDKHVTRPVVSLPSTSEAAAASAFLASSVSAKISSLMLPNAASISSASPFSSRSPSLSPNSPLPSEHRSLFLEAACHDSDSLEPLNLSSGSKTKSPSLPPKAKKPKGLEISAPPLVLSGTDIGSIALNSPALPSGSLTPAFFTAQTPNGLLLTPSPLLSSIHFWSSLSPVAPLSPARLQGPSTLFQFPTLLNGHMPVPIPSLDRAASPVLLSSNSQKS
The conditions noted are these: protein: recombinant; tags: N-terminal GST; dsDNA, one strand shown. A digest of the protocol:
as §1

Assay [10] has as its target T7, FEV (Homo sapiens, UniProt Q99581 1-238).
T7 sequence: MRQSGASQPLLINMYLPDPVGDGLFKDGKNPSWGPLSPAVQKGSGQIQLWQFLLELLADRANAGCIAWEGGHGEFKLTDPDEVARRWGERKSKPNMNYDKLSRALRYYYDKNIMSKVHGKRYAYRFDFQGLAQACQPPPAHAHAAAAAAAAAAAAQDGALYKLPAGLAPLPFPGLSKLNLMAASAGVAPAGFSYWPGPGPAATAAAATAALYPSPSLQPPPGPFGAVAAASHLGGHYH
The conditions noted are these: protein: recombinant; tags: N-terminal GST; dsDNA, one strand shown. An outline of the steps: as §1

For assay [11], the target named is ETV5 (Homo sapiens, UniProt P41161 1-510). The conditions noted are these: protein: recombinant; tags: N-terminal GST; dsDNA, one strand shown. An outline of the steps:
as §1

Assay [12] deals with HSF1 (Homo sapiens, UniProt Q00613 1-529). To be noted: protein: recombinant; tags: N-terminal GST; chain copies: 3; dsDNA, one strand shown. An outline of the steps:
as §1

The target in assay [13] is T8, SPIC (Homo sapiens, UniProt Q8N5J4 1-248).
T8 sequence: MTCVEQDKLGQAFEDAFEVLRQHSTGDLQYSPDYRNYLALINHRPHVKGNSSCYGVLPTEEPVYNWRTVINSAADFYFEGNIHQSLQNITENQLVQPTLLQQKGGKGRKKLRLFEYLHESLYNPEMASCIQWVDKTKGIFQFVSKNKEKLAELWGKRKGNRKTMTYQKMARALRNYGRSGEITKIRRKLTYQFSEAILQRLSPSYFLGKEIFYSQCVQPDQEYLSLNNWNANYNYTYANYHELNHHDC
To be noted: protein: recombinant; tags: N-terminal GST; dsDNA, one strand shown. A digest of the protocol: as §1

For assay [14], the target named is ELF4 (Homo sapiens, UniProt Q99607 1-663). The conditions noted are these: protein: recombinant; tags: N-terminal GST; dsDNA, one strand shown. A digest of the protocol:
as §1

The target in assay [15] is T9, ETV2 (Homo sapiens, UniProt O00321 1-342).
T9 sequence: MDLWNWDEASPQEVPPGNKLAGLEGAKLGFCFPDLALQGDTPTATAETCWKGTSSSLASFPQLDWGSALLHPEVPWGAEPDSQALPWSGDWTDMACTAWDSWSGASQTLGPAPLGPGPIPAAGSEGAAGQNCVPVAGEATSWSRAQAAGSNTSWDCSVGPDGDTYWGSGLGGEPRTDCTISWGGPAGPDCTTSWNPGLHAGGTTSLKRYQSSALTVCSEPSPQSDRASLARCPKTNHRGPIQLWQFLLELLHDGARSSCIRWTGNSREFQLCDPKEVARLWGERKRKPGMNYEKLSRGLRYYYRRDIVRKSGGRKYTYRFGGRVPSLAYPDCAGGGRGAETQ
To be noted: protein: recombinant; tags: N-terminal GST; dsDNA, one strand shown. A digest of the protocol:
as §1

The target in assay [16] is T10, ELF3 (Homo sapiens, UniProt P78545 1-371).
T10 sequence: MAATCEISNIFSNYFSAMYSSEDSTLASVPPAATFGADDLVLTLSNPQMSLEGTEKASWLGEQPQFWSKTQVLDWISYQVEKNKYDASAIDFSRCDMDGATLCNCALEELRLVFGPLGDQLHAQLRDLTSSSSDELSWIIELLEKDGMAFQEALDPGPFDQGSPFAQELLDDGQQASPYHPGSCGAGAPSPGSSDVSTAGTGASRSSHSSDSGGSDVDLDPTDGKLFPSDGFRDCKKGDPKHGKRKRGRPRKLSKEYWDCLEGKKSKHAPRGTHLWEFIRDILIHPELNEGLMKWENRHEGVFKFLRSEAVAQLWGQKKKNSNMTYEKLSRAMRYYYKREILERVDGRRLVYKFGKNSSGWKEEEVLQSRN
To be noted: protein: recombinant; tags: N-terminal GST; dsDNA, one strand shown. An outline of the steps:
as §1

The target in assay [17] is ETV1 (Homo sapiens, UniProt P50549 1-477). The conditions noted are these: protein: recombinant; tags: N-terminal GST; dsDNA, one strand shown. A digest of the protocol:
as §1

Sequence of ETV1 (P50549 whole entry): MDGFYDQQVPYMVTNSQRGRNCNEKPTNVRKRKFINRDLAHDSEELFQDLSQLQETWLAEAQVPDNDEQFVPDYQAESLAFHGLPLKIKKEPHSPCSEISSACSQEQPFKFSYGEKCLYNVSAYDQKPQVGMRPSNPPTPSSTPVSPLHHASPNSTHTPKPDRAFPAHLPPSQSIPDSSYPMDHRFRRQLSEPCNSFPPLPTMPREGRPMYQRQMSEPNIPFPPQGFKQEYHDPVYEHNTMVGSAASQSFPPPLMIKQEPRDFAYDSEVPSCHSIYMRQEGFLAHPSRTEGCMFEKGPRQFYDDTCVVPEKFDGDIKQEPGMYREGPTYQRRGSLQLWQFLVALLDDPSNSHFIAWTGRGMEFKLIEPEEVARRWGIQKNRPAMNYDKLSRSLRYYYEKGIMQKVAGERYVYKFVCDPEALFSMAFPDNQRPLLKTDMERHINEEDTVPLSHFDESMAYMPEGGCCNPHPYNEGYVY
Sequence of HSF1 (Q00613 whole entry): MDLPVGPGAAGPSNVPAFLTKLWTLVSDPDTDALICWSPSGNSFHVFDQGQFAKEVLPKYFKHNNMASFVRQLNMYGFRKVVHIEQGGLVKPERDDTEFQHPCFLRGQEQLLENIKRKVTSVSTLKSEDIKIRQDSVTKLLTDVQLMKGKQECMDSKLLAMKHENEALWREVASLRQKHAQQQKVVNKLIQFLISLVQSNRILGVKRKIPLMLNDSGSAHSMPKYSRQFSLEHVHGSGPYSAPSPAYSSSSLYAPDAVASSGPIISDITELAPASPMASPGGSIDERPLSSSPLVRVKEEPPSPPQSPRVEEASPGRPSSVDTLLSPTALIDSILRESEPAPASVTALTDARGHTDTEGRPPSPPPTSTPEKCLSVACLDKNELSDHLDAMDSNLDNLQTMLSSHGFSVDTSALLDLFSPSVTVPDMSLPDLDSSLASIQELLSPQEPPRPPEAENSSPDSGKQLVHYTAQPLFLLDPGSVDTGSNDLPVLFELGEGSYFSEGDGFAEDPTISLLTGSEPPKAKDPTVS
Sequence of ELF4 (Q99607 whole entry): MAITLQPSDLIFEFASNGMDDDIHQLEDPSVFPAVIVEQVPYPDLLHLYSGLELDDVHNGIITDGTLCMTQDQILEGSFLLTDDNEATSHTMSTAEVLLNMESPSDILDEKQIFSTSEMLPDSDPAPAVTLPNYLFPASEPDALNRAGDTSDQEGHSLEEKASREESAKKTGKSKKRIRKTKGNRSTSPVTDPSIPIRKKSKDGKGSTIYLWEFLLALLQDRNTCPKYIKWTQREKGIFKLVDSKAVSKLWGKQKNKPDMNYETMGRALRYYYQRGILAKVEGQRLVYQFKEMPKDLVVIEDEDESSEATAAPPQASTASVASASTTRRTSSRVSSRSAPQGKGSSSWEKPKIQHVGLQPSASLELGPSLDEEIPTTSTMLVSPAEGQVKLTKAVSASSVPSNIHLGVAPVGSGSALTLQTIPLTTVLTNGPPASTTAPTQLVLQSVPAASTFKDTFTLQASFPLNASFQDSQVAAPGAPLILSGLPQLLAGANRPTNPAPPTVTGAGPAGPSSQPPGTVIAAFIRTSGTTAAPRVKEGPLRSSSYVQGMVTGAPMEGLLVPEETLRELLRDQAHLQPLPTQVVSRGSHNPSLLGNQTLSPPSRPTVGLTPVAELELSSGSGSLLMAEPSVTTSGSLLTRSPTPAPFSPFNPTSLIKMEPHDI
Sequence of ELF1 (P32519 whole entry): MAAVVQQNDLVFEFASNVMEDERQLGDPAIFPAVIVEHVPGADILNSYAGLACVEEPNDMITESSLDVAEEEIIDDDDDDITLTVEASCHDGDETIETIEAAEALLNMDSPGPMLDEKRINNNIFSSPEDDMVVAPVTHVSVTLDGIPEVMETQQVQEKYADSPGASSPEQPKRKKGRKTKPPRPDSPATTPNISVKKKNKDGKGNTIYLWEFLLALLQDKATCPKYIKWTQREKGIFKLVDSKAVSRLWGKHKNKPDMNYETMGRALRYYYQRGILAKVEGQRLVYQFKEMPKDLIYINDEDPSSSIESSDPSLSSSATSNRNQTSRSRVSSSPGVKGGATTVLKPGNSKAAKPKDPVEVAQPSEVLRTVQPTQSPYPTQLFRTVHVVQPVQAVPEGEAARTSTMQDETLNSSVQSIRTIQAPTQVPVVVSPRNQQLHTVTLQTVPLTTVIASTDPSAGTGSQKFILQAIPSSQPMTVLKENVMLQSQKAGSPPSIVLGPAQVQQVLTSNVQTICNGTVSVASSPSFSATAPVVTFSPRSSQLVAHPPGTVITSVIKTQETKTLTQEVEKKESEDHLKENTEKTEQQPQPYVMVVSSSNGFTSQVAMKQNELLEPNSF
Sequence of ETV5 (P41161 whole entry): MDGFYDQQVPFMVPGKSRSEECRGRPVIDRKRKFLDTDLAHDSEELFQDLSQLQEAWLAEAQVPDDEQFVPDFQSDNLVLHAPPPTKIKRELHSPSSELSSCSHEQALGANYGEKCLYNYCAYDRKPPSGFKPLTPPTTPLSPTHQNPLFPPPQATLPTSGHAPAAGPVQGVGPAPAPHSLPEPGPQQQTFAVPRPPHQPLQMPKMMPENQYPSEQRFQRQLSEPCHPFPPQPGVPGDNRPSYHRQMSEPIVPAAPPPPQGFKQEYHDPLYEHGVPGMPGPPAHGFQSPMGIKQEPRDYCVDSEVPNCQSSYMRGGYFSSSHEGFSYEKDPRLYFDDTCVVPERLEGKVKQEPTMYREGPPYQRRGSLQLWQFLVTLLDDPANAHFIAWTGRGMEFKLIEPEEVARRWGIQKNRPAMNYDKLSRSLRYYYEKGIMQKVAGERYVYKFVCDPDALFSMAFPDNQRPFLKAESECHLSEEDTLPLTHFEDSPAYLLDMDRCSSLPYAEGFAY

Take CTATGA: the binding signal in assay [1] is 1.03 fold enrichment (6-mer frequency, TF over GST control); in [2], 1.13 fold enrichment (6-mer frequency, TF over GST control); in [3], 1.18 fold enrichment (6-mer frequency, TF over GST control); in [4], 1.06 fold enrichment (6-mer frequency, TF over GST control); in assay [5], 1.16 fold enrichment (6-mer frequency, TF over GST control); in assay [6] it was 1.14 fold enrichment (6-mer frequency, TF over GST control). Moreover, the binding signal is 1.03 fold enrichment (6-mer frequency, TF over GST control) in assay [7]; 1.13 fold enrichment (6-mer frequency, TF over GST control) in assay [8]; 1.01 fold enrichment (6-mer frequency, TF over GST control) in assay [9]; 1.08 fold enrichment (6-mer frequency, TF over GST control) in assay [10]; 1.07 fold enrichment (6-mer frequency, TF over GST control) in [11]; 1.04 fold enrichment (6-mer frequency, TF over GST control) in assay [12]. Also, the binding signal in assay [13] was 1.17 fold enrichment (6-mer frequency, TF over GST control); in assay [14], 1.1 fold enrichment (6-mer frequency, TF over GST control); in [15] it was 1.19 fold enrichment (6-mer frequency, TF over GST control); in assay [16] it was 1.15 fold enrichment (6-mer frequency, TF over GST control); in assay [17] it was 1.02 fold enrichment (6-mer frequency, TF over GST control).
